The supplement of paper PMC10037445
Whole data set: some 2,900 compounds, median “IRF Lucia reporter activity, fold change vs agonist alone” near 0.9, cut for the highest 2% near 2.8. Many of the other results were omitted from the sample, so the highest values are more common in it than they were.

What was measured:
[1] = tested on: RAW-Dual; test: IRF Lucia reporter activity, fold change vs agonist alone; higher = enhanced IRF activity; conditions: library stock concentration (final ~1000-fold dilution): 10 mM; cytotoxicity flag (confluency mask): not cytotoxic; agonist: MPLA (TLR4) […]
Method in brief: (§1)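 After 50 nL of library stock was delivered by pin tool to RAW-Dual macrophages (50,000 cells/well, DMEM, 384-well plates), a PRR agonist was added 1 h later and the plates were kept at 37 °C, 5% CO2. Twenty hours later, IRF was read from supernatant by QuantiLuc luminescence and NF-κB by QuantiBlue absorbance at 620 nm. Reporter activity is stated as fold change over agonist-alone wells. Wells with IncuCyte confluency under 70% of agonist controls in both mask sets were counted as cytotoxic.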

[2] = tested on: RAW-Dual; test: IRF Lucia reporter activity, fold change vs agonist alone; cytotoxicity flag (confluency mask): not cytotoxic; higher = enhanced IRF activity
Method in brief: as §1

[3] = tested on: RAW-Dual; test: IRF Lucia reporter activity, fold change vs agonist alone; cytotoxicity flag (confluency mask): cytotoxic (confluency <70% of control); higher = enhanced IRF activity
Method in brief: as §1

[4] = agonist: 3'3'-cGAMP (STING) 10 ug/mL

## Cc1ccc(/C(=C\CN2CCCC2)c2ccccn2)cc1.Cl.O
[1]
  IRF Lucia reporter activity: 1.09

## Cc1ccc(/C(=C\CN2CCCC2)c2ccccn2)cc1.Cl.O (library stock concentration (final ~1000-fold dilution): 10 mM)
[2]; [4]
  IRF Lucia reporter activity: 0.877
[2]; agonist: LPS (TLR4) 0.1 ug/mL
  IRF Lucia reporter activity: 0.728

## CC(C)(O)c1cc(Nc2cc(Oc3cn(C4CC4)nc3C3CCOCC3)ccn2)ccn1 (library stock concentration (final ~1000-fold dilution): 10 mM)
[2]; [4]
  IRF Lucia reporter activity: 1.14
[2]; agonist: LPS (TLR4) 0.1 ug/mL
  IRF Lucia reporter activity: 1.53

## NC1CCCN(c2c(/C=C3\SC(=O)NC3=O)cccc2-c2ccccc2)C1 (stereo not given)
[1]
  IRF Lucia reporter activity: 1.1

## NC1CCCN(c2c(/C=C3\SC(=O)NC3=O)cccc2-c2ccccc2)C1 (stereo not given) (library stock concentration (final ~1000-fold dilution): 10 mM)
[2]; [4]
  IRF Lucia reporter activity: 0.968
[2]; agonist: LPS (TLR4) 0.1 ug/mL
  IRF Lucia reporter activity: 1.16

## CS(=O)(=O)CCNCc1ccc(-c2ccc3ncnc(Nc4ccc(OCc5cccc(F)c5)c(Cl)c4)c3c2)o1.Cc1ccc(S(=O)(=O)O)cc1.Cc1ccc(S(=O)(=O)O)cc1
[1]
  IRF Lucia reporter activity: 1.28

## CS(=O)(=O)CCNCc1ccc(-c2ccc3ncnc(Nc4ccc(OCc5cccc(F)c5)c(Cl)c4)c3c2)o1
[1]
  IRF Lucia reporter activity: 1.6

## CS(=O)(=O)CCNCc1ccc(-c2ccc3ncnc(Nc4ccc(OCc5cccc(F)c5)c(Cl)c4)c3c2)o1.Cc1ccc(S(=O)(=O)O)cc1.Cc1ccc(S(=O)(=O)O)cc1.O (library stock concentration (final ~1000-fold dilution): 10 mM)
[2]; [4]
  IRF Lucia reporter activity: 0.259
[2]; agonist: LPS (TLR4) 0.1 ug/mL
  IRF Lucia reporter activity: 2.46

## CS(=O)(=O)CCNCc1ccc(-c2ccc3ncnc(Nc4ccc(OCc5cccc(F)c5)c(Cl)c4)c3c2)o1.Cc1ccc(S(=O)(=O)O)cc1.Cc1ccc(S(=O)(=O)O)cc1.O
[1]
  IRF Lucia reporter activity: 1.8

## CS(=O)(=O)CCNCc1ccc(-c2ccc3ncnc(Nc4ccc(OCc5cccc(F)c5)c(Cl)c4)c3c2)o1.Cc1ccc(S(=O)(=O)O)cc1.Cc1ccc(S(=O)(=O)O)cc1 (library stock concentration (final ~1000-fold dilution): 10 mM)
[2]; [4]
  IRF Lucia reporter activity: 0.264
[2]; agonist: LPS (TLR4) 0.1 ug/mL
  IRF Lucia reporter activity: 3.36

## CS(=O)(=O)CCNCc1ccc(-c2ccc3ncnc(Nc4ccc(OCc5cccc(F)c5)c(Cl)c4)c3c2)o1 (library stock concentration (final ~1000-fold dilution): 10 mM)
[2]; [4]
  IRF Lucia reporter activity: 0.277
[2]; agonist: LPS (TLR4) 0.1 ug/mL
  IRF Lucia reporter activity: 1.43

## COc1cc(F)c(C(C)C)cc1-c1ccc(C(F)(F)F)cc1CN1C(=O)OC(c2cc(C(F)(F)F)cc(C(F)(F)F)c2)C1C (stereo not given)
[1]
  IRF Lucia reporter activity: 1.1

## COc1cc(F)c(C(C)C)cc1-c1ccc(C(F)(F)F)cc1CN1C(=O)OC(c2cc(C(F)(F)F)cc(C(F)(F)F)c2)C1C (stereo not given) (library stock concentration (final ~1000-fold dilution): 10 mM)
[2]; [4]
  IRF Lucia reporter activity: 1.12
[2]; agonist: LPS (TLR4) 0.1 ug/mL
  IRF Lucia reporter activity: 1.14

## CC(C)(O)CNc1nc(Nc2ccnc(C(F)(F)F)c2)nc(-c2cccc(C(F)(F)F)n2)n1 (library stock concentration (final ~1000-fold dilution): 10 mM)
[2]; [4]
  IRF Lucia reporter activity: 1
[2]; agonist: LPS (TLR4) 0.1 ug/mL
  IRF Lucia reporter activity: 1.29

## COc1cc(N2CCN(C)CC2)ccc1Nc1nccc(-c2cn(C)c3cnccc23)n1
[1]
  IRF Lucia reporter activity: 0.246

## CC(C)(O)CNc1ncc(-c2ccnc(Nc3ccnc(Cl)c3)n2)c(CC2CC2)n1 (library stock concentration (final ~1000-fold dilution): 10 mM)
[2]; [4]
  IRF Lucia reporter activity: 0.0702
[2]; agonist: LPS (TLR4) 0.1 ug/mL
  IRF Lucia reporter activity: 3.2

## Cc1ccc(NC(=O)c2ccc(CN3CCN(C)CC3)cc2)cc1Nc1nccc(-c2cccnc2)n1
[1]
  IRF Lucia reporter activity: 1.29

## Cc1nc(N)sc1-c1ccnc(Nc2ccc(N3CCOCC3)cc2)n1
[1]
  IRF Lucia reporter activity: 0.0284

## Cc1ccc(NC(=O)c2ccc(CN3CCN(C)CC3)cc2)cc1Nc1nccc(-c2cccnc2)n1 (library stock concentration (final ~1000-fold dilution): 10 mM)
[2]; [4]
  IRF Lucia reporter activity: 0.549
[2]; agonist: LPS (TLR4) 0.1 ug/mL
  IRF Lucia reporter activity: 0.944

## CC(C)(O)CNc1ncc(-c2ccnc(Nc3ccncc3)n2)c(CC2CC2)n1 (library stock concentration (final ~1000-fold dilution): 10 mM)
[2]; [4]
  IRF Lucia reporter activity: 0.364
[2]; agonist: LPS (TLR4) 0.1 ug/mL
  IRF Lucia reporter activity: 10.3

## Cc1nc(N)sc1-c1ccnc(Nc2ccc(N3CCOCC3)cc2)n1 (library stock concentration (final ~1000-fold dilution): 10 mM)
[2]; [4]
  IRF Lucia reporter activity: 0.0149
[2]; agonist: LPS (TLR4) 0.1 ug/mL
  IRF Lucia reporter activity: 0.023

## Nc1ncc(-c2ccnc(Nc3ccncc3)n2)c(CC2CC2)n1 (library stock concentration (final ~1000-fold dilution): 10 mM)
[3]; [4]
  IRF Lucia reporter activity: 0.336
[3]; agonist: LPS (TLR4) 0.1 ug/mL
  IRF Lucia reporter activity: 3.92

## COc1cc(N2CCN(C)CC2)ccc1Nc1nccc(-c2cn(C)c3cnccc23)n1 (library stock concentration (final ~1000-fold dilution): 10 mM)
[2]; [4]
  IRF Lucia reporter activity: 0.0231
[2]; agonist: LPS (TLR4) 0.1 ug/mL
  IRF Lucia reporter activity: 0.154

## Cc1c(NC(=O)OCC2COCCN2)cn2ncnc(Nc3ccc4c(cnn4Cc4cccc(F)c4)c3)c12 (stereo not given) (library stock concentration (final ~1000-fold dilution): 10 mM)
[2]; [4]
  IRF Lucia reporter activity: 0.267
[2]; agonist: LPS (TLR4) 0.1 ug/mL
  IRF Lucia reporter activity: 1.28

## Cc1c(NC(=O)OCC2COCCN2)cn2ncnc(Nc3ccc4c(cnn4Cc4cccc(F)c4)c3)c12 (stereo not given)
[1]
  IRF Lucia reporter activity: 1.3
